Inconclusive results are not listed. Active and inactive are the calls of the source. Unless noted, the call rests on the fitted dose curve; in most records, active means well fitted curve in the direction sought with a large enough effect; inconclusive means small, poorly fitted or top-dose-only effect, or another doubt; inactive means no such curve, though single readings can be large; an effect the other way counts as inactive or inconclusive.
Assays:
[1] = biological target: Lysosomal acid glucosylceramidase (Homo sapiens) (UniProt P04062); assay: Glucocerebrosidase-p2 (AID 348; in the data active means potency below about 10 µM; further: potency means the concentration at half of the fitted maximal effect); conditions: purified GBA, blue fluorogenic substrate, 40 min
Sequence of Lysosomal acid glucosylceramidase (Homo sapiens) (P04062 whole entry, looked up): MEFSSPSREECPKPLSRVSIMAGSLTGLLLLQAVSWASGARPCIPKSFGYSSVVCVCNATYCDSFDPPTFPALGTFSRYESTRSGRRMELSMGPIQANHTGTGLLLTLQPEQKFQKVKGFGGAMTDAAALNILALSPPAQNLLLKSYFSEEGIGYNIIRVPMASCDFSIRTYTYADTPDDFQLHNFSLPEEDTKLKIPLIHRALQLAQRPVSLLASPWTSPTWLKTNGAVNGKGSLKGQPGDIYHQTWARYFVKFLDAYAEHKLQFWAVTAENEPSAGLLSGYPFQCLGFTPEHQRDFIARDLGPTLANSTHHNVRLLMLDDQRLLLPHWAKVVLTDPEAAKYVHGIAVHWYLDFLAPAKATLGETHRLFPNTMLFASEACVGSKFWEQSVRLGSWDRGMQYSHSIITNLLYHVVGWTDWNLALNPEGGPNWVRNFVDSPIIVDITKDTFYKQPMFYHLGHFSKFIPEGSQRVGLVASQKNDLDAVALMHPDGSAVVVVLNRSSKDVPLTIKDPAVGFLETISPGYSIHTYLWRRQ
How it was run: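 Normal human glucocerebrosidase (0.2 nM) with blue fluorogenic substrate (80 uM final) in citrate/phosphate pH 5.9 with 10mM sodium taurocholate, 0.01% tween-20; 40 min RT, NaOH/glycine stop; fluorescence Ex 365/Em 440; AC50 from a titration from 0.6 nM upwards.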

[2] = AP1 Signaling Pathway (AID 357; active means well fitted curve in either direction with a large enough effect, not every such curve was filed as active; further: on the % scale 0 is the no-effect control and ±100 the full control effect); conditions: ME-180 AP-1-bla reporter, EGF-induced, beta-lactamase ratio, 5 h; at 7.69 µM (top of the series) unless noted
How it was run: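 In this screen, ME-180 cells in Opti-MEM with 0.5% dialyzed FBS received EC50 EGF and compound titrations for 5 h. AP-1 reporter beta-lactamase was detected via CCF4 ratio, giving AC50 for positive and negative modulators.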

[3] = biological target: Cytochrome P450 1A2 (Homo sapiens) (UniProt P05177); assay: p450-cyp1a2 (AID 410; calls by dose curve; further: potency means the concentration at half of the fitted maximal effect); conditions: recombinant CYP1A2, luciferin-ME demethylation, luminescence; series mostly up to 57 µM
Sequence of Cytochrome P450 1A2 (Homo sapiens) (P05177 whole entry, looked up): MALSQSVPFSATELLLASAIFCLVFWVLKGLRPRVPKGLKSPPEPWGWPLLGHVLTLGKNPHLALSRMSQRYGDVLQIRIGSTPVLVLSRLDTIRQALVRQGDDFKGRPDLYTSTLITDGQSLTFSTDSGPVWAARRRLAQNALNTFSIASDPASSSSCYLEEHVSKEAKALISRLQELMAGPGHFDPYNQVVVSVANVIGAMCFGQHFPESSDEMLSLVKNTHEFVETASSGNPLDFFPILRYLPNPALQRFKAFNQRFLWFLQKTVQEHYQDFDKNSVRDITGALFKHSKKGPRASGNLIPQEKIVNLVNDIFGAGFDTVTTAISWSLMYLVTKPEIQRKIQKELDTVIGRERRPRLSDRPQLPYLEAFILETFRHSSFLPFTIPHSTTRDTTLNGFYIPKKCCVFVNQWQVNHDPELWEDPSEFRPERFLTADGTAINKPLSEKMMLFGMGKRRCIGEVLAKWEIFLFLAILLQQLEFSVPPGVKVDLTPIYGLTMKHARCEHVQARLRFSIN
How it was run: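 20nM CYP1A2, 100uM Luciferin-ME (=Km), 100mM KPO4; cpd 10 min RT; +NADPH regen, 60 min RT; stop/detect 20 min; luminescence. Normalized to furafylline 57 uM = full inhibition.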

[4] = NFAT Signaling Pathway (AID 444; active means well fitted curve in either direction with a large enough effect, not every such curve was filed as active;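 further: carbachol stimulus at about its EC50 of 1 µM final; on the % scale 0 is the no-effect control and ±100 the full control effect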); conditions: Jurkat NFAT-bla M1, carbachol, beta-lactamase ratio, 5 h; at 7.69 µM (top of the series) unless noted
How it was run: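 Jurkat cells carrying an NFAT-driven β-lactamase reporter and co-transfected muscarinic M1 receptor were treated with compound plus carbachol (1 uM final, an EC50 level) for 5 h at 37 °C. CCF4 loading followed for 1 h at RT; 460/530 nm ratio gave %activity.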

[5] = Stat Signaling Pathway (AID 446; active means well fitted curve in either direction with a large enough effect, not every such curve was filed as active;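 further: ME-180 cervical cancer cells given 40 pM IL-6 alongside compound; SIE-controlled beta-lactamase reporter measured as 460/530 nm FRET emission ratio; on the % scale 0 is the no-effect control and ±100 the full control effect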); conditions: ME-180 (cervical carcinoma) SIE beta-lactamase reporter, IL-6 stimulated, 5 h; at 7.69 µM (top of the series) unless noted
How it was run: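 Emission at 460 and 530 nm (excitation 405 nm) reports SIE-controlled beta-lactamase in ME-180 cells. Cells received compound with 40 pM IL-6 for 5 hrs at 37 C; data scaled between 300 pM IL-6 and 125 nM JAK-inhibitor controls.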

[6] = biological target: Glucocorticoid receptor (Homo sapiens) (UniProt P04150); assay: GR-GFP Redistribution (AID 450;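 active means compounds whose dose series gives a full or clear partial fitted curve of increased nuclear translocation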; further: potency means the concentration at half of the fitted maximal effect); conditions: U2OS GR-GFP nuclear translocation, laser cytometry, 2 h
Sequence of Glucocorticoid receptor (Homo sapiens) (P04150 whole entry, looked up, the tested form may be a part): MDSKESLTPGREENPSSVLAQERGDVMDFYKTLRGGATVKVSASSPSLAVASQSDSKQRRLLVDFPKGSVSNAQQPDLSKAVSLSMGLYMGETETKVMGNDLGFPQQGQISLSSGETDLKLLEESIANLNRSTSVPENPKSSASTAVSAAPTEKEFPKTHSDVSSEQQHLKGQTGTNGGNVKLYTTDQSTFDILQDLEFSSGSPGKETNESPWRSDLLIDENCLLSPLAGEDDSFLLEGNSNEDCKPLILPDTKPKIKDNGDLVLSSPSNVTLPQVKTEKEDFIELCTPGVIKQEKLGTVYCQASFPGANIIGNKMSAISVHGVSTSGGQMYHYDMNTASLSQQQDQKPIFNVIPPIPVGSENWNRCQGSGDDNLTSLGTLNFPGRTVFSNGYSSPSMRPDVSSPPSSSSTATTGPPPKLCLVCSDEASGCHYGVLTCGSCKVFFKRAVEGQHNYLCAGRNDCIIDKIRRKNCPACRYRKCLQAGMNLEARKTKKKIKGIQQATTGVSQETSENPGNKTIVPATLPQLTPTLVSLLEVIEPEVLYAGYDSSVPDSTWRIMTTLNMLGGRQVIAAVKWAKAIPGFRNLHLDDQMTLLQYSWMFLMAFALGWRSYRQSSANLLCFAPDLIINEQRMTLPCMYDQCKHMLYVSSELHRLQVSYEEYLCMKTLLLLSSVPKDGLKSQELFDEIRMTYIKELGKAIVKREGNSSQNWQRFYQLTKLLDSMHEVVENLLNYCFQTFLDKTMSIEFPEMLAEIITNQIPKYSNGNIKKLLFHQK

[7] = biological target: Glucocorticoid receptor (Homo sapiens) (UniProt P04150); assay: GR-EFC Redistribution (AID 451; calls by dose curve; further: potency means the concentration at half of the fitted maximal effect); conditions: CHO-K1 GR-EFC translocation, beta-gal luminescence, 2 h
How it was run: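 CHO-K1 cells stably expressing nuclear-localized β-gal enzyme acceptor and GR fused C-terminally to the enzyme donor fragment; ligand-driven nuclear translocation restores β-gal by complementation. Compounds titrated up to 46 uM final, 2 h at 37 °C; luminescence read.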

[8] = biological target: Mitogen-activated protein kinase 10 (Mus musculus) (UniProt Q61831); assay: JNK3 AlphaScreen Assay (AID 530; active means well fitted curve in either direction with a large enough effect, not every such curve was filed as active;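 further: kinase came from lysate of stimulated human HepG2 cells; signal reports phosphorylation of biotinylated GST-cJun 1-79 at Ser73 with 10 µM ATP; on the % scale 0 is the no-effect control and ±100 the full control effect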); conditions: JNK3 lysate, c-Jun phosphorylation; series mostly up to 57.1 µM
How it was run: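 Biotinylated GST-cJun(1-79) served as substrate for JNK3 in HepG2 lysates stimulated with IL-1beta and TNF-alpha. ATP was 10 uM final, pH 7.6. Ser73 phosphorylation was quantified by AlphaScreen (680 nm excitation).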

[9] = biological target: 3',5'-cyclic-AMP phosphodiesterase 4B (Homo sapiens) (UniProt Q07343); assay: qHTS Assay for Inhibitors of PDE-IV (AID 607; active means well fitted activation curve with a large enough effect in the main read-out, with a control signal flat, not every such curve was filed as active; further: % of control where 0% means no effect); conditions: HEK293 ACTOne CNG channel cells, membrane potential fluorescence; series mostly up to 22.9 µM
Sequence of 3',5'-cyclic-AMP phosphodiesterase 4B (Homo sapiens) (Q07343 whole entry, looked up): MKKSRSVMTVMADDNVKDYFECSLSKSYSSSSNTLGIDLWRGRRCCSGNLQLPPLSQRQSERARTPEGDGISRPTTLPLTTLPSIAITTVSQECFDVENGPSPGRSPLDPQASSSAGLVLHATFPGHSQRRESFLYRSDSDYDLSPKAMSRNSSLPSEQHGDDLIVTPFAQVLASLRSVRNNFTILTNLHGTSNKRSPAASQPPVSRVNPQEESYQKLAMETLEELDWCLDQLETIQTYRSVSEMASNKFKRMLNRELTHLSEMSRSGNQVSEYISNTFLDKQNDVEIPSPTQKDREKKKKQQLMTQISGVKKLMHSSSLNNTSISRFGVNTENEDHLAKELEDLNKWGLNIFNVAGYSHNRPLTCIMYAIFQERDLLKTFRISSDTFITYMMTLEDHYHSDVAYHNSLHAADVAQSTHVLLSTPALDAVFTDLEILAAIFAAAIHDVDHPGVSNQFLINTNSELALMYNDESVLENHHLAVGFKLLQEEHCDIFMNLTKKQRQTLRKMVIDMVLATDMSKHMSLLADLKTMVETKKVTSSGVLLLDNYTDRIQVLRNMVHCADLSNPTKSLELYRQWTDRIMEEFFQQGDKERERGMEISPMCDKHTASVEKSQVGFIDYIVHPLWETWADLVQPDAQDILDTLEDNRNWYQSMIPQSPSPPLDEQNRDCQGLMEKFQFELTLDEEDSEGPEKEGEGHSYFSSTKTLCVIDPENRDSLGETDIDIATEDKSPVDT
How it was run: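 The readout is membrane depolarisation from a cAMP-sensing CNG channel, detected with a potential dye at ex 535/em 590. Cells were HEK293-derived (endogenous PDE-IV) at 1000 cells/well, titrated up to 22.9 uM final.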

[10] = biological target: Cytochrome P450 3A4 (Homo sapiens) (UniProt P08684); assay: qHTS Assay for Inhibitors and Substrates of Cytochrome P450 3A4 (AID 884); conditions: recombinant CYP3A4, Luciferin-PPXE luminescence; series mostly up to 57.1 µM; further: nearly all actives have a fitted effect of over 50% in size; further: potency means the concentration at half of the fitted maximal effect
Sequence of Cytochrome P450 3A4 (Homo sapiens) (P08684 whole entry, looked up): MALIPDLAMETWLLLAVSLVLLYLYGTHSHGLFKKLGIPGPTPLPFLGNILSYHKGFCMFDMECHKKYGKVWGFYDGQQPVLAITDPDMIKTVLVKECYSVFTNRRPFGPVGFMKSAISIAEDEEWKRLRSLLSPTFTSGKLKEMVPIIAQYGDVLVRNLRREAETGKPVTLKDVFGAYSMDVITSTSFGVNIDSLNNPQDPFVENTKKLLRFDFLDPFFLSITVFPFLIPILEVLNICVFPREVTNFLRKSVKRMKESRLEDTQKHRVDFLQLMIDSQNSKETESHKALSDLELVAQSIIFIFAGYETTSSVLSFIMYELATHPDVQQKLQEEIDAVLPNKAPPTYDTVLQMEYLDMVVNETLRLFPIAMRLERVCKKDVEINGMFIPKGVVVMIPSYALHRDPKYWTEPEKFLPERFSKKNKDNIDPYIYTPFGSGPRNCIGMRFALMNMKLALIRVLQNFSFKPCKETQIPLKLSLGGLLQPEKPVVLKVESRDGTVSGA
How it was run: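 Luminescent readout of luciferin produced by CYP3A4 (20 nM) dealkylation of Luciferin-PPXE, 25 uM (its KM). NADPH-driven reaction ran 60 min at RT after 10 min compound preincubation; data scaled to 57 uM ketoconazole as 100% inhibition.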

[11] = biological target: Cytochrome P450 3A4 (Homo sapiens) (UniProt P08684); assay: qHTS Assay for Activators of Cytochrome P450 3A4 (AID 885); conditions: recombinant CYP3A4, Luciferin-PPXE luminescence, 60 min; series mostly up to 57.1 µM; further: nearly all actives have a fitted effect of over 65% in size
How it was run: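 Activators are scored by enhanced luminescence from CYP3A4 conversion of luciferin-PPXE (25uM, equal to KM) to luciferin, after 60 min at RT with an NADPH-regenerating system.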

[12] = biological target: Cytochrome P450 2C19 (Homo sapiens) (UniProt P33261); assay: qHTS Assay for Inhibitors and Substrates of Cytochrome P450 2C19 (AID 899); conditions: recombinant CYP2C19, luciferin-H EGE luminescence; series mostly up to 57.1 µM; further: potency means the concentration at half of the fitted maximal effect; nearly all actives have a fitted effect of over 60% in size
Sequence of Cytochrome P450 2C19 (Homo sapiens) (P33261 whole entry, looked up): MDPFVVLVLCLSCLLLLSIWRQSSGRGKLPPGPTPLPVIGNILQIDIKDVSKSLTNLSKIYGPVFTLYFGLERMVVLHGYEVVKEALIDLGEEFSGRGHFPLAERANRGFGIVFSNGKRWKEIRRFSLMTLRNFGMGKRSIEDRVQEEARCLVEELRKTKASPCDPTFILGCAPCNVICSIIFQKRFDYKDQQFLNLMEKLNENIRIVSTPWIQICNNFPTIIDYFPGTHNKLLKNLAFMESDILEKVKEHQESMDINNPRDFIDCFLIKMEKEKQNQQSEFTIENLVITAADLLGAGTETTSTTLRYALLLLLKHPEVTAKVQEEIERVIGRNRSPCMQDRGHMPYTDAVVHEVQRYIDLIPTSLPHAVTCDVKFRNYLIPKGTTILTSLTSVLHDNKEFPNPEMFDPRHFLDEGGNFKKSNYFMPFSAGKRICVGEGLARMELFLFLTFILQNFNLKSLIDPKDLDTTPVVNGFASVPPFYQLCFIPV
How it was run: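 Human CYP2C19 (5nM) with Luciferin-H EGE at 10uM (its KM) in 50mM KPO4 was preincubated with compound for 10 min at 37C. NADPH regeneration started a 60 min 37C reaction. Luciferin was read by luminescence, normalized to 57uM ketoconazole.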

[13] = Confirmation and Secondary Assay for Modulators of Hemoglobin Beta Chain Splicing at IVS2 705 locus (AID 930); conditions: HeLa EGFP-705 splicing reporter, GFP fluorescence, 48 h; series mostly up to 38.3 µM;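 further: HeLa cells stably expressing the EGFP-705 splicing reporter; GFP fluorescence per well restored by corrected splicing of the IVS2-705 intron in EGFP; % of control where 0% means no effect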
How it was run: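 HeLa cells stably carrying EGFP interrupted by mutant beta-globin intron 2 (IVS2-705) treated 2 days at 37C with compound; 500 nM antisense PNA as control. Correct splicing read as total peak GFP intensity per well by laser-scanning cytometry.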

[14] = qHTS Assay for Lipid Storage Modulators (AID 1519; calls by dose curve); conditions: Drosophila S3 cells, BODIPY lipid droplet/cell ratio, laser cytometry, cells loaded with oleic acid; for activity change, negative = inhibition: at 57.5 µM (top of the series)
How it was run: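 Cells seeded at 5,000 per well were treated with compounds over a concentration series and loaded with oleic acid (400 uM, as added). Lipid droplet fluorescence (488 nm excitation, 500-530 nm channel) was read by laser-scanning cytometry and normalized to 20 uM Triacsin C.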

[15] = Confirmation and Secondary Assay for Modulators of Hemoglobin Beta Chain Splicing at IVS2 654 locus (AID 910); conditions: HeLa EGFP-654 splicing reporter, GFP fluorescence, 48 h; series mostly up to 38.3 µM; further: % of control where 0% means no effect
How it was run: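 HeLa cells stably carrying EGFP interrupted by mutant beta-globin IVS2-654 intron (CMV-driven) were treated with compound for 2 days at 37C; corrected splicing was scored as total peak GFP intensity per well (488 nm excitation, 500-520 nm emission).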

[16] = biological target: Ubiquitin carboxyl-terminal hydrolase 1 (Homo sapiens) (UniProt O94782); assay: Inhibitors of USP1/UAF1: Pilot qHTS (AID 504865); conditions: purified USP1/UAF1, Ub-rhodamine cleavage fluorescence; series mostly up to 54.9 µM;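 further: rhodamine fluorescence freed from ubiquitin-rhodamine substrate followed over time; top concentration of the series differs between compounds; on the % scale 0 is the no-effect control and ±100 the full control effect; nearly all actives have a fitted effect of over 35% in size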
Sequence of Ubiquitin carboxyl-terminal hydrolase 1 (Homo sapiens) (O94782 whole entry, looked up): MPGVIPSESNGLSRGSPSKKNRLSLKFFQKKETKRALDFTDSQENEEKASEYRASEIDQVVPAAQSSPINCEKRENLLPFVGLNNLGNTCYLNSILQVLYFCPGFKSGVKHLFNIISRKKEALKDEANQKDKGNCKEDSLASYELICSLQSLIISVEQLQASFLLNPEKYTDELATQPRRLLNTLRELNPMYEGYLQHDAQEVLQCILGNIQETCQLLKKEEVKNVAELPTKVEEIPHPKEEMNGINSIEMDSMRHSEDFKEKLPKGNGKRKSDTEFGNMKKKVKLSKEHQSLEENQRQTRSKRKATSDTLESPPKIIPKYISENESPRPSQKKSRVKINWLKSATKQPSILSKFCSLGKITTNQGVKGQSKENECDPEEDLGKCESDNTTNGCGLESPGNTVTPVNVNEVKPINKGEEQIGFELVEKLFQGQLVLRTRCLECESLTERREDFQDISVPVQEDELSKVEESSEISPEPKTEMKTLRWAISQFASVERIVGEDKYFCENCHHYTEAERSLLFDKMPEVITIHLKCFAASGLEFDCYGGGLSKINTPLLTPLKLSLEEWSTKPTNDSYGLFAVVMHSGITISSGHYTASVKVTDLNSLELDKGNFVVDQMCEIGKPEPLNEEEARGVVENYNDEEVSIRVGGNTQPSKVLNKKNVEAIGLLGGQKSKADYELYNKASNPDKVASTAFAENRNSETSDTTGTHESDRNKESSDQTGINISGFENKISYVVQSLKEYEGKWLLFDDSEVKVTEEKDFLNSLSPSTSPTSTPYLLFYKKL
How it was run: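 Kinetic fluorescence assay: 1nM USP1/UAF1, 15 min compound preincubation, then 150nM Ub-Rho; 480/540 nm.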

[17] = measured here: cell count channel max response
[18] = measured here: lipid channel max response

Row | Compound | Potency [1] | activity change, negative = inhibition [2] | Potency [3] | activity change, negative = inhibition [4] | activity, negative = inhibition [5] | Potency [6] | Potency [7] | Potency [8] | Potency [9] | Potency [10] | Potency [11] | Potency [12] | outcome [13] | activity change, negative = inhibition [14] | max response [14, 17] [%] | max response [14, 18] [%] | Potency [15] | Potency [16]
1 | COc1ccc2[nH]cc(CCNc3ncnc4ccc(-c5ccc(C(=O)N(C)C)cc5)cc34)c2c1 | > 11.4 µM (inactive) | -28% (inactive) | 12.6 µM (active) | 5.5% (inactive) | -28.2% (inactive) | > 46 µM (inactive) | > 46 µM (inactive) | inactive | inactive | 2.51 µM (active) | inactive | 7.94 µM (active) | inactive | 0.717% (inactive) | -23.3 | -23.3 |  | 
2 | Cc1cccc(CNc2ccnc(-c3ccc(C(=O)N(C)C)cc3)n2)c1 | > 11.4 µM (inactive) | -17.2% (inactive) | 25.1 µM (active) | 6.95% (inactive) | -2.13% (inactive) | > 46 µM (inactive) | > 46 µM (inactive) | inactive |  | inactive |  |  | inactive | 7.06% (inactive) | -6.92 | 0.35 | inactive | inactive
3 | COc1ccc2[nH]cc(CCNc3ncnc4ccc(-c5ccccc5CN(C)C)cc34)c2c1 | > 11.4 µM (inactive) | -1.42% (inactive) | 31.6 µM (active) | -18.9% (inactive) | 0.00328% (inactive) | > 46 µM (inactive) | > 46 µM (inactive) | inactive | inactive | 1.58 µM (active) | inactive |  | inactive | 7.35% (inactive) | -2.58 | 5.15 | inactive | inactive
4 | Cc1ccccc1-c1nc(-n2ccnc2)c2ccccc2n1 | > 11.4 µM (inactive) | -12.3% (inactive) | 0.316 µM (active) | -10.1% (inactive) | 0.874% (inactive) | > 46 µM (inactive) | > 46 µM (inactive) | inactive |  | 0.398 µM (active) | inactive | 5.01 µM (active) | inactive | 5.99% (inactive) | -6.87 | -2.77 | inactive | 
5 | COc1ccccc1-c1nc(NCc2cnc(C)cn2)c2ccccc2n1 | > 11.4 µM (inactive) | 4.95% (inactive) | 5.01 µM (active) | 2.11% (inactive) | -5.06% (inactive) | > 46 µM (inactive) | > 46 µM (inactive) | inactive | inactive |  | inactive |  | inactive | 7.28% (inactive) | 6.96 | 14.2 |  | 

Reference: PubChem BioAssay (NCATS)
